Experimental findings from PubChem BioAssay AID686970 (National Center for Advancing Translational Sciences (NCATS), 2013) are described below.

The structures appear in SMILES notation. In all, about 360,000 compounds went through this assay and about 6,000 (1.7%) were called active. A call without a number means that no potency is given here. Inconclusive results (about 8%) are left out. Calls follow the shape of the dose curve; as a rule, active = well fitted cell-killing curve with a large enough effect; inconclusive = small, poorly fitted or top-dose-only effect, or effect the other way; inactive = flat fitted curve, though single readings scatter. For the sample, actives were picked, then their nearest neighbours and some compounds at random.
Potency is read from the fitted curve at half-maximal effect.

This assay in a line: qHTS for induction of synthetic lethality in tumor cells producing 2HG: qHTS for the HT-1080-NT fibrosarcoma cell line.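 Also: NT is the 2HG producing partner of a matched IDH1 knockdown line; nearly all actives have a fitted effect of over 55% in size.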 Conditions: HT-1080-NT fibrosarcoma viability, CellTiter-Glo ATP luminescence, 48 h; series mostly up to 46.1 µM. The method in brief: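 Viability of the 2HG-overproducing fibrosarcoma line after 48 hours of compound exposure at 37 degrees C was determined by luminescence with CellTiter-Glo, and concentration-effect curves were then fitted and categorized.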
`Cc1ccc2sc(N(CCN(C)C)C(=O)/C=C/c3cccs3)nc2c1C`: the Potency result was “inactive”.
Consider `COC(=O)c1ccc2nc(-c3ccc(F)cc3)c(Cc3ccc(C)cc3)n2c1`, for which the Potency result was “inactive”.
Regarding `C=C1C(=O)[C@]23C[C@H]1CCC2[C@@]1(C)C(C[C@@H]3O)[C@](C)(C(=O)O)CC[C@@H]1O` (some centres undefined), the Potency is 18.4 µM (active).
The same measure for `COC(=O)[C@]12CCCCC=C1N(CCC1=CCCCC1)C(=O)[C@H](CC(=O)N1CCSCC1)C2`: “inactive”; for `CCOc1ccc(CCN2C(=O)C(=O)N([C@@H](CC(C)C)CN3CCC[C@H]3CN3C(=O)C(=O)NC[C@@H]3Cc3ccccc3)C[C@@H]2CC(C)C)cc1`: “inactive”; for `O=[N+]([O-])c1ccc(N2CCOCC2)cc1`: “inactive”.
The same measure for `CCCC(=O)N1CCC1(C)C(=O)NCc1ccc(C(C)C)cc1` (centres undefined): “inactive”; for `C[C@H]1COc2cc(N3CCSCC3)ccc2S(=O)(=O)N1`: “inactive”; for `CN(C)CCNC(=O)c1cccc(-c2cnc3c(NC=O)cc(-c4cccc(C(F)(F)F)c4)cn23)c1`: 20.6 µM (active).
In the case of `Cc1cccc(C)c1NC(=O)CN(C)C(=O)CCC(=O)c1ccccc1` it was “inactive”; in that of `CCOC(=O)[C@]12CCC=C1N(Cc1cccc3ccccc13)C(=O)[C@H](CC(=O)NCc1cccc(C(F)(F)F)c1)C2`, “inactive”; in that of `Cc1nc(N=C(N)N)nc2c(C)cccc12`, 10.3 µM (active).
On to `O=C(Nc1nnc(S(=O)(=O)N2CCCCCC2)s1)c1cccc(Br)c1`, for which the Potency is 23.1 µM (active).
For `NC(CSC(c1ccccc1)(c1ccccc1)c1ccc(-c2ccccc2)cc1)C(=O)O` (centres undefined), the Potency entry is “inactive”.
Turning to `COc1ccc(CN2C(=O)C(CC(=O)NCc3cccc4ccccc34)CC(C(=O)N3CCOCC3)=C2C)cc1` (centres undefined), the Potency entry was “inactive”.
In the case of `COc1ccc(S(=O)(=O)NCCCc2ccccc2)cc1` it was “inactive”.
In the case of `CCCCN(CCCC)CC(O)Cn1c2ccccc2c(=O)c2ccccc21` (centres undefined) it was “inactive”.
The same measure for `Cc1ccc(C(=O)N/C(=C/c2ccc(-c3cccc([N+](=O)[O-])c3)o2)C(=O)NCCCN(C)C)cc1`: 14.6 µM (active).
Take `COc1ccc(OCC(O)CN(C)C(=O)C(C)Oc2ccccc2)cc1` (centres undefined): the Potency result is “inactive”.
The same measure for `Clc1ccc(-c2cc(C3CCNCC3)[nH]n2)c(Cl)c1`: 23.1 µM (active); for `COC(=O)C1(C(=O)OC)C[C@H](c2ccccc2)N(Cc2ccccc2OC)[C@@H]1c1ccccc1`: “inactive”.
In the case of `CSc1nc2ccc(NC(=O)c3c(F)cccc3F)cc2s1` it was “inactive”; in that of `COc1ccc(CCNC(=S)NC(=O)/C=C/c2ccc(C)cc2)cc1OC`, 6.31 µM (active).
The same measure for `CC(C)(C(=O)N1CCC1(C)C(=O)NS(=O)(=O)c1ccc(Br)cc1)c1ccccc1` (centres undefined): “inactive”; for `CC1(C)OC(=O)C2=C(CC(c3ccccc3)OC2CCc2ccccc2)O1` (centres undefined): “inactive”.
As for `O=C(NCc1ccc(Cl)cc1)C1CCN(S(=O)(=O)c2cccs2)CC1`, the Potency entry was “inactive”.
The same measure for `Cc1cccc(C(=O)Nc2ccc(C(=O)N/N=C/c3cccc(C)n3)cc2)c1`: “inactive”; for `O=C1NC(c2ccc(-c3ccccc3[N+](=O)[O-])o2)C(C(=O)c2ccc(Cl)cc2)C(O)(C(F)(F)F)N1` (centres undefined): 16.4 µM (active).
In the case of `COc1ccc(C=C2CCC3C(CCCC34OCCO4)C2=O)cc1` (centres undefined) it was “inactive”.
In the case of `Cc1cccc(C(=O)Nc2nnc(S(=O)(=O)N3CCCCCC3)s2)c1` it was “inactive”.
Take `COC(=O)[C@]12CCCCC=C1N(Cc1ccc3c(c1)OCO3)C(=O)[C@H](CC(=O)N1CCOCC1)C2`: the Potency result was “inactive”.
`C=CCNc1nc(N)c([N+](=O)[O-])c(NC2CCCCC2)n1`: the Potency result is “inactive”.
The same measure for `COc1ccc(C2CC(c3cccc(OC)c3)=NN2c2ccc(S(N)(=O)=O)cc2)cc1` (centres undefined): 18.4 µM (active).
The same measure for `CC1(C)C2CCC1(C)C(OC(=O)c1ccc(O)cc1)C2` (centres undefined): “inactive”.
The same measure for `O=C1NC(c2ccccc2)Oc2ccccc21` (centres undefined): “inactive”; for `O=C(OC12CC3CC(CC(C3)C1)C2)c1ccc(NCc2cc(O)ccc2O)cc1`: 14.6 µM (active).
With `CCc1ccccc1NC(=O)CN1CCN(C(=O)c2cc(C3CC3)nn2-c2ccccc2)CC1`, the Potency entry is “inactive”.
For the molecule `CCCCN(CCCC)CCC(O)c1cc2c(Cl)cc(Cl)cc2c2cc(C(F)(F)F)ccc12` (centres undefined), the Potency is 14.6 µM (active).
Take `COCCNc1nc(Nc2ccccc2Cl)c2sc(-c3ccccc3)cc2n1`: the Potency result was “inactive”.
The same measure for `COC(=O)C[C@@H]1C=C[C@@H](NC(=O)c2ccc3c(c2)OCO3)[C@@H](CO)O1`: “inactive”.
Take `O=C(OCc1ccccc1)N1CCC2CC1c1cc(N3CCN(S(=O)(=O)c4cc(Cl)cc(Cl)c4)CC3)ccc12` (centres undefined): the Potency entry was “inactive”.
The same measure for `COc1ccc(CCn2c3c(c(=O)[nH]c2=S)CN(C(C)C)CN3)cc1OC`: “inactive”; for `CCOC(=O)c1ccccc1OC(=O)Oc1ccccc1C(=O)OCC`: “inactive”; for `Cc1noc(C)c1-c1ccc(C(=O)NCc2ccncc2)c2occc12`: “inactive”.
`O=C(Nc1ccc(F)cc1)C1CCN(C(=O)c2ccc([N+](=O)[O-])cc2)CC1`: the Potency result was “inactive”.
The same measure for `CCS(=O)(=O)N1CCCC(C(=O)NCc2ccc(C)cc2)C1` (centres undefined): “inactive”; for `COC(=O)CSC1=C(C#N)C(c2ccccc2OC)C(C(=O)OC)C(=O)N1` (centres undefined): “inactive”.
In the case of `c1ccc2c(c1)nnn2-c1ccncc1` it was “inactive”; in that of `COc1ccc(CCNC(=O)/C(C#N)=C2\N=C(NC(=O)c3cccs3)c3ccccc32)cc1`, “inactive”; in that of `COc1ccc(C(=O)Nc2cccc(S(C)(=O)=O)c2)cc1`, “inactive”.
The same measure for `CCOc1ccc2[nH]c(=O)c(CN(Cc3nnnn3Cc3ccccc3)CC3CCCO3)cc2c1` (centres undefined): 6.31 µM (active); for `CCOC(=O)[C@]12CCCC=C1N(CCC1=CCCCC1)C(=O)[C@H](CC(=O)NCCCOC)C2`: “inactive”; for `CC1=NN(c2ccc(Cl)c(C(=O)O)c2)C(=O)/C1=C/c1ccc(-c2ccccc2[N+](=O)[O-])o1`: “inactive”.
Take `CC(=O)Nc1cccc(-c2cc(NC=O)c3ncc(-c4ccc(F)c(Cl)c4)n3c2)c1`: the Potency is 18.4 µM (active).
In the case of `CCOC(=O)C1CCCN(C(=O)c2ccc(C)c(F)c2)CC1` (centres undefined) it was “inactive”; in that of `CC1(C(=O)NS(=O)(=O)c2ccc(Cl)cc2)CCN1C(=O)CC1CCCC1` (centres undefined), “inactive”; in that of `COC(=O)Cn1c2ccc(C)cc2c2nc(C)sc21`, “inactive”.
In the case of `CCOC(=O)C1CCCN(C(=O)c2cccc3ccccc23)CC1` (centres undefined) it was “inactive”; in that of `COc1ccc2sc(-c3ccc(S(C)(=O)=O)cc3)c(-c3ccc(C(N)=O)cc3)c2c1`, “inactive”.
The same measure for `COc1ccc(NS(=O)(=O)c2ccc(C(=O)Nc3c(C)n(C)n(-c4ccccc4)c3=O)cc2)cc1`: “inactive”.
In the case of `CCn1c(COc2c(C)cccc2C)nnc1SCc1nc2ccccc2c(=O)[nH]1`, the Potency result is “inactive”.
In the case of `Cc1ccccc1OS(=O)(=O)c1cccc([N+](=O)[O-])c1` it was “inactive”; in that of `C/C(=N\NC(=O)Cc1ccc(Cl)cc1)c1ccccn1`, 1.78 µM (active); in that of `c1cc(-c2ccc3[nH]ccc3c2)n2ccnc2c1`, “inactive”.
As for `COCc1cccc(-c2csc(C(O)c3ccc(F)cc3)n2)c1` (centres undefined), the Potency result is “inactive”.
For the molecule `CC1(C(=O)Nc2cccc3c2CCCC3)CCN1C(=O)C1(c2ccccc2)CC1` (centres undefined), the Potency entry is “inactive”.
The same measure for `Cc1ccc(N/N=C2\COC(C)(C)CC2=O)cc1`: “inactive”; for `O=C(CCl)Nc1cccc(CP(=O)(c2ccccc2)c2ccccc2)c1`: 4.11 µM (active); for `CC(=O)c1ccccc1NC(=O)COC(=O)C1COc2ccccc2O1` (centres undefined): “inactive”.
The same measure for `CCc1nc2c(OCCOc3ccc(F)cc3)cccn2c1N(C)C(=O)c1ccccc1F`: “inactive”; for `O=C(CCl)N(Cc1cccc([N+](=O)[O-])c1)c1cccc(Cl)c1`: 6.51 µM (active); for `CCOc1cc(C=NNC(=O)CCCC(=O)NN=Cc2ccc(O)c(OCC)c2)ccc1O`: “inactive”.
The same measure for `Cc1ccc2nc(N(CCN(C)C)C(=O)C3=COCCO3)sc2c1`: “inactive”; for `COc1ccc(CNS(=O)(=O)c2ccc(-c3cnc(C4CC4)o3)cc2)cc1`: “inactive”.
In the case of `Cc1ccc(C=O)c([B-](F)(F)F)c1`, the Potency entry was “inactive”.
For the molecule `O=C(Nc1ccc(Cl)cc1)N1CCc2[nH]c3ccccc3c2C1`, the Potency entry was “inactive”.
The same measure for `CC(=O)Nc1cc(-c2cccc(CO)c2)cn2c(-c3cccc(C(F)(F)F)c3)cnc12`: “inactive”; for `Cc1cccc(S(=O)(=O)N(C)C[C@@H]2OCc3cnnn3CCCC(=O)N([C@H](C)CO)C[C@@H]2C)c1`: “inactive”; for `COc1ccc(C(=O)NN(C)c2nc(-c3ccccc3)cc(C)c2S(C)(=O)=O)cc1`: “inactive”.
The same measure for `O=C1c2cccc3c([N+](=O)[O-])ccc(c23)C(=O)N1CC1CCCO1` (centres undefined): 23.1 µM (active); for `COc1cccc(CN(C)CC(=O)Nc2ccccc2C(=O)Nc2ccccc2)c1`: “inactive”.
In the case of `C#CCNc1ccc(C(=O)OCC)cc1` it was “inactive”; in that of `Cc1cc(=O)oc2cc(OCCC[n+]3ccccc3)ccc12`, “inactive”.
Regarding `Clc1ccc(-c2cc(-c3ccccn3)on2)c(Cl)c1`, the Potency result is “inactive”.
In the case of `CCS(=O)(=O)Nc1cccc(-c2cc(-c3ccccc3)c3cc(C)ccc3n2)c1`, the Potency is 23.1 µM (active).
In the case of `Cc1occc1C(=O)NNC(=S)NCC(C)C` it was “inactive”; in that of `C[C@@H]1CN([C@@H](C)CO)S(=O)(=O)c2ccc(C#Cc3cccc(F)c3)cc2O[C@H]1CN(C)S(=O)(=O)c1cn(C)cn1`, “inactive”.
Take `Cc1cccc(C=CC(=O)c2ccc(Cl)cc2)c1`: the Potency result is “inactive”.
In the case of `CC(Sc1ccc(S(=O)(=O)N2CCN(C)CC2)cn1)C(=O)NC1CCCC(C)C1C` (centres undefined) it was “inactive”; in that of `CCC1NC(=O)c2cccnc2-n2c1nc1ccc(C)cc1c2=O` (centres undefined), “inactive”; in that of `Cc1cccc(NS(=O)(=O)c2ccc(-c3cnc(C4CC4)o3)cc2)c1`, 5.17 µM (active).
The same measure for `CCCCNC(=O)C[C@@H]1C[C@@]2(C(=O)OCC)CCC=C2N(Cc2ccco2)C1=O`: “inactive”; for `CCCCc1c(-c2ccc(Br)cc2)ncn1CCc1ccccc1OC`: 9.2 µM (active).
The same measure for `CCOc1cccc(=O)c2c(C)n(CC3CCCO3)c(C)c12` (centres undefined): “inactive”; for `CC(C)CN1C(=O)CN(S(C)(=O)=O)CC1(C)C(=O)NCc1ccccc1` (centres undefined): “inactive”.
Take `Cc1cc(NC(=O)CSc2nnnn2-c2ccc(F)cc2)no1`: the Potency entry was “inactive”.
Consider `CC(C)C[C@H]1CNC(=S)N1C[C@H]1CCCN1C[C@H](Cc1ccc(O)cc1)N1C[C@H](Cc2ccc(O)cc2)N(CC2CCCCC2)C1=S`, for which the Potency is 20.6 µM (active).
In the case of `COCC1CCCCN1C(=O)c1cc(COc2ccc(C)c(C)c2)on1` (centres undefined) it was “inactive”; in that of `COc1ccc(NC(=O)c2c(C)oc3c2CCCC3)cc1`, “inactive”.
